Experimental findings from PubChem BioAssay (NCATS) are described below.

Calls of active or inactive are those of the source. Where a call stands in place of a potency, no number is given. Calls come from the whole dose curve; as a rule, active = well fitted activation curve with a large enough effect; inconclusive = small, poorly fitted or top-dose-only effect; inactive = no such curve, though single readings can be large or run the other way.

The test deals with Parathyroid hormone/parathyroid hormone-related peptide receptor (Homo sapiens) (UniProt Q03431). The test can be described thus: qHTS for PTHR1 Agonists: Optimization Screen against the NCGC LOPAC library (AID 1347079). As to conditions: HEK293 GP2 PTHR1 GloSensor cAMP luminescence, 1 h; series mostly up to 57.1 µM. An excerpt: The goal of the proposed studies is to discover new compounds that act as potent agonists on the parathyroid hormone receptor type-1 (PTHR1). The PTHR1 plays critical roles in maintaining blood calcium and phosphate levels, as well as in controlling bone remodeling. PTHR1 agonists could thus be useful for treating diseases such as hypoparathyroidism and osteoporosis. In the former disease, an agonist drug would help maintain normal blood calcium and phosphate levels under conditions of parathyroid hormone deficiency. In the latter disease, an agonist drug would stimulate new bone formation and thus reduce the risk of fracture, under conditions of bone fragility, as occurs in aging. We performed an optimization assay of the quantitative high-throughput screening (qHTS) for the parathyroid hormone receptor type-1 (PTHR1) against the NCGC LOPAC library collection of […] compounds using a unique HEK-293-derived cell line (GP2) that expresses the PTHR1 and a GloSensor cAMP reporter construct. Increase in signal (activation / agonist) is the desired outcome for compounds of interest. NIH Chemical Genomics Center [NCGC] NIH Molecular Libraries Probe Production Centers Network [MLPCN] MLPCN Grant: P01 DK011794 Assay Submitter (PI): Thomas Gardella PhD, Massachusetts General Hospital
Sequence of Parathyroid hormone/parathyroid hormone-related peptide receptor (Homo sapiens) (Q03431 whole entry, looked up): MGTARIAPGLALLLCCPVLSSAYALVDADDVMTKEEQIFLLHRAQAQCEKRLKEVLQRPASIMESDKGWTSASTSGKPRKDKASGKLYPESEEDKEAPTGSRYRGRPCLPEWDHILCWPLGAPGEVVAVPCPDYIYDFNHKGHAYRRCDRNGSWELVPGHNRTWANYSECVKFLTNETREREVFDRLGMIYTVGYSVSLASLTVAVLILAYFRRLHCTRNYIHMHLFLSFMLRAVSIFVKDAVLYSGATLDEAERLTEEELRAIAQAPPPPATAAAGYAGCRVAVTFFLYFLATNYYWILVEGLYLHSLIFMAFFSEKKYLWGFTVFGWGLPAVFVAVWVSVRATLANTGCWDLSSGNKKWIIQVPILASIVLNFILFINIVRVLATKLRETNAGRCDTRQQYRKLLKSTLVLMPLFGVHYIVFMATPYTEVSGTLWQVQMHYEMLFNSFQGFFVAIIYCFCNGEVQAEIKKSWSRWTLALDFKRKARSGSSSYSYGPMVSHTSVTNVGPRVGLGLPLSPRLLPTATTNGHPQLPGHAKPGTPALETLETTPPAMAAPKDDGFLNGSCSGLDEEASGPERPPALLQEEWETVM
Reagents / Controls: M-PTH (1-15) peptide hormone fragments was provided by the assay provider and was used as a control. Column 1 was treated with M-PTH titration (1:2 dilution) beginning with a final concentration of 10uM. Column 2 was treated with M-PTH final concentration of 10uM. Columns 3 and 4 were treated with DMSO only to assess background and noise signal. Assay Steps: Four microLiter of cells suspension was dispensed in a 1536-well assay plate at a final density of 3000 cells/well. The plates were incubated overnight, after which 4uL of 0.5mM of BloTium Luciferin plus 0.5mM IBMX was added. Next, the plate was incubated at 37C for 1hr before 23nL of compound (at various final concentrations from 40uM to 0.32uM) and control were added using a 1536-well array Kalypsys pin-tool. The treated plates were again incubated at 37C for another hour. Luminescence signal was obtained using the PerkinElmer ViewLux plate reader after 15min or room temperature incubation.
Regarding `O=C1C(SCCO)=C(SCCO)C(=O)c2ccccc21`, the Potency result was “inactive”.
The same measure for `Cn1c(=O)c2[nH]c(-c3ccccc3)nc2n(C)c1=O`: “inactive”; for `CCCN(CC1CC1)c1nc(C)nc(Nc2c(Cl)cc(Cl)cc2Cl)c1Cl`: “inactive”; for `O=c1[nH]c2cc(Cl)c(Cl)cc2[nH]c1=O`: “inactive”.
The same measure for `CN1[C@@H](CC(=O)c2ccccc2)CCC[C@H]1C[C@H](O)c1ccccc1`: “inactive”; for `N.N.O=C(O)C1(C(=O)O)CCC1.[Pt]`: “inactive”.
The same measure for `CCC1C(=O)OCC1Cc1cncn1C` (stereo not given): “inactive”.
With `C[C@@H](NC(=O)/C(C#N)=C/c1ccc(O)c(O)c1)c1ccccc1`, the Potency entry is “inactive”.
The same measure for `C=C[C@H]1CN2CC[C@@H]1C[C@@H]2[C@@H](O)c1ccnc2ccc(OC)cc12`: “inactive”; for `Oc1cc2c(cc1O)CN(C(=S)NCCc1ccc(Cl)cc1)CCC2`: “inactive”.
For `C=CC(C)=C[C@@]1(C)SC(=O)C(C)=C1O`, the Potency result is “inactive”.
`C[C@@H](CN1CCC(Cc2ccccc2)CC1)[C@@H](O)c1ccc(O)cc1`: the Potency result is “inactive”.
The same measure for `COc1ccc(/C=C/C(=O)Nc2ccccc2C(=O)O)cc1OC`: “inactive”; for `CC(COc1ccc(/C=C/c2ccccc2)cc1)[N+](C)(C)C` (stereo not given): “inactive”.
The same measure for `CC1OC1P(=O)(O)O` (stereo not given): “inactive”.
For `CN(C)c1ccc(/C=C2\C(=O)Nc3ccccc32)cc1`, the Potency entry is “inactive”.
The same measure for `NCCNC(=O)c1ncsc1-c1cccc(F)c1`: “inactive”; for `N.N.N.N.N.N.N.N.N.N.N.N.N.N.O.O.[Ru+4].[Ru+5].[Ru+5]`: “inactive”; for `COC(=O)c1c(C)[nH]c(C)c1C(=O)c1ccccc1Cc1ccccc1`: “inactive”.
The same measure for `CCCCCCCCCCCCCCCC(=O)NCC(COP(=O)([O-])OCC[N+](C)(C)C)OCC` (stereo not given): “inactive”; for `CN1CCC[C@H]1c1cccnc1`: “inactive”; for `CSc1ccccc1N1CCN(CCCCCC(=O)NC2CCCc3ccccc32)CC1` (stereo not given): “inactive”.
As for `CCCCC/C=C\CC(O)/C=C/c1cccc(CC(O)CCCCO)n1` (stereo not given), the Potency result is “inactive”.
Regarding `N[C@@H](CC(=O)O)C(=O)O`, the Potency result is “inactive”.
With `CC(C)NCC(O)COc1cccc2ccccc12` (stereo not given), the Potency result is “inactive”.
`CC12C(=O)OC(=O)C1(C)C1CCC2O1` (stereo not given): the Potency entry is “inactive”.
The same measure for `CNCC[C@H](Oc1ccc(C(F)(F)F)cc1)c1ccccc1`: “inactive”.
The same measure for `CC(=O)N[C@H](C(=O)O)C(C)(C)SN=O`: “inactive”; for `O=C1O/C(=C/Br)CCC1c1cccc2ccccc12` (stereo not given): “inactive”; for `N#C/C(=C\c1ccc(-c2cc(Cl)ccc2Cl)o1)C(=O)Nc1cccc2ncccc12`: “inactive”.
The same measure for `CCCCCCCCCCCCCCCCCCNC(=O)OCC(COP(=O)([O-])OCC[n+]1ccsc1)OC` (stereo not given): “inactive”; for `O=C(CCCCCN1CCN(c2ccccc2-c2ccccc2)CC1)NC1CCCc2ccccc21` (stereo not given): “inactive”.
Consider `CCN1/C(=C/C(C)=O)Sc2ccc(OC)cc21`, for which the Potency entry is “inactive”.
The same measure for `COc1cc2c(CCNC(C)=O)c[nH]c2cc1Cl`: “inactive”; for `O=c1[nH]c2cc([N+](=O)[O-])c([N+](=O)[O-])cc2[nH]c1=O`: “inactive”.
The same measure for `OCC1O[C@H]([S-])[C@H](O)[C@@H](O)[C@@H]1O.[Au+]` (stereo not given in full): “inactive”; for `S=C(S)OC1CC2CC1C1CCCC21` (stereo not given): “inactive”.
The same measure for `Cc1ccc(C(=O)O[C@H](C(=O)O)[C@@H](OC(=O)c2ccc(C)cc2)C(=O)O)cc1` (tested in a mixture with another compound): “inactive”.
With `CCCn1c(=O)c2[nH]c(-c3ccc(OCC(=O)NCCN)cc3)nc2n(CCC)c1=O`, the Potency result was “inactive”.
The same measure for `O=C(O)CC[C@@H](C(=O)O)N1C(=O)c2ccccc2C1=O`: “inactive”.
